Measured values taken from the supplement of paper PMC10338343.
± gives the standard deviation.

Key:
[1] = system: MILI (PIWIL2) piRISC loaded with L1MC piRNA (26 nt); test: pre-steady-state target cleavage rate (min^-1); guide: L1MC piRNA 5'p-UAACUAAAUACUAUGCAAGCUGUAGG; higher = faster piRNA-guided slicing of the target
Summary of the method: (§1)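 With or without 500 nM GTSF1 partner protein, 1 nM active affinity-purified piRISC carrying one synthetic guide was mixed with 0.1 nM transcribed, DNA-blocked target RNA library in HEPES–potassium acetate buffer at 33 °C for 0–8 or 0–960 min. Uncleaved targets were sequenced and normalised to depth and to weakly complementary targets, three trials were pooled, and k3 was capped at 0.0001 min^-1. The pre-steady-state cleavage rate came from a burst-and-steady-state fit.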

[2] = system: EfPiwi piRISC loaded with L1MC piRNA (26 nt); test: pre-steady-state target cleavage rate (min^-1); auxiliary factor: 500 nM Ephydatia muelleri Gtsf1; guide: L1MC piRNA 5'p-UAACUAAAUACUAUGCAAGCUGUAGG; MIWI and MILI are mouse PIWI proteins and EfPiwi is from a freshwater sponge; tags in brackets are library labels; higher = faster piRNA-guided slicing of the target
Summary of the method: as §1

[3] = auxiliary factor: 500 nM mouse GTSF1
[4] = auxiliary factor: none (no GTSF1)

Sequence | pre-steady-state target cleavage rate [1, 3] | pre-steady-state target cleavage rate [1, 4] | pre-steady-state target cleavage rate [2]
UCCUGCUACAGCCUGCAUAGUAUUUAGUUA | 0.279 ± 0.025 | 0.00704 ± 0.0031 | 0.01 ± 0.0029
UCCUGGUACAGCUCGCAUAGUAUUUAGUUA | 0.262 ± 0.023 | 0.0138 ± 0.0045 | 0.00967 ± 0.0034
UCCUGGAUCAGCUUGCAUUGUAAUUAGUUA | 0.097 ± 0.011 | 0.00466 ± 0.0022 | 0.00179 ± 0.0017
UCCUGGAUCACGCUUGCAUAGUAUUUAGUUA | 0.205 ± 0.018 | 0.00715 ± 0.0036 | 0.223 ± 0.05
UCCUCCUACAGCUAGCAAAGUAUUUAGUUA | 0.138 ± 0.014 | 0.00428 ± 0.0022 | 0.0276 ± 0.0094
UCCUGCUACAGCUUGCGUAGUAUUUAGUUA | 0.206 ± 0.014 | 0.00688 ± 0.0029 | 0.0375 ± 0.011
UCCUGGAACAUGCUUGCAUAGUAUUUAGUUA | 0.184 ± 0.011 | 0.00694 ± 0.0023 | 0.0178 ± 0.0057
UCCUGGAUCAGCUUGCAUGGUAUUUAGUUA | 0.285 ± 0.025 | 0.011 ± 0.0027 | 0.0193 ± 0.0038
UCCUGGAACAGCUUGCAAAGUAAUUAGUUA | 0.131 ± 0.018 | 0.00424 ± 0.0022 | 0.00403 ± 0.002
UCCUGGAUCAGCUUAGCAUAGUAUUUAGUUA | 0.232 ± 0.018 | 0.00685 ± 0.0027 | 0.0874 ± 0.019
UCCUGGAUGAGCUUGCAUAGUAUUUGAGUUA | 0.307 ± 0.051 | 0.00461 ± 0.0029 | 0.00491 ± 0.0024
UCCUGGAUCAGGUAGCAUAGUAUUUAGUUA | 0.118 ± 0.013 | 0.00574 ± 0.0022 | 0.00369 ± 0.0035
UCCUGGAACAGCUUGCAAAGUAUAUAGUUA | 0.116 ± 0.013 | 0.00404 ± 0.0021 | 0.00745 ± 0.0042
UCCUGGAACAGCUUGCAUAGUAUUAAGUUA | 0.212 ± 0.024 | 0.00457 ± 0.0019 | 0.00549 ± 0.0022
UCCUGGAUCAGCUUACAUAGUAUUUAGUUA | 0.249 ± 0.014 | 0.00805 ± 0.0023 | 0.175 ± 0.039
UCCUGCUACUGCUUGCAUAGUAAUUAGUUA | 0.175 ± 0.023 | 0.00358 ± 0.0023 | 0.00587 ± 0.0019
UCCUCGAUCAGCUUGCAUAGUAUUUAGUAA | 0.269 ± 0.017 | 0.00809 ± 0.0023 | 0.00989 ± 0.0033
UCCUCCUACUCGUUGCAUAGUAUUUAGUUA | 0.211 ± 0.018 | 0.00864 ± 0.002 | 0.101 ± 0.025
UCCUGGUACAGCUUGCAUAGUAUAUAGUUA | 0.274 ± 0.041 | 0.00795 ± 0.0034 | 0.00533 ± 0.0027
